Assay results reported in PubChem BioAssay (Tox21).
Values joined by “and” are separate entries in the source; they are usually repeats but may differ in a detail not shown here. Equal values may be shown once. Inconclusive results are not listed. Where a call stands in place of a potency, no number is given. Active and inactive are the calls of the source. Calls come from the whole dose curve; as a rule, active = well fitted cell-killing curve with a large enough effect in the repeat runs; inconclusive = weak or mixed curves; inactive = no such curve, though single readings can be large or run the other way.

assay: qHTS assay to identify small molecule antagonists of the androgen receptor (AR) signaling pathway - cell viability counter screen (AID 743033; note: nearly all actives have a fitted effect of over 45% in size); conditions: AR-bla HEK293 viability, CellTiter-Glo luminescence, 16 h; series mostly up to 58.5 µM
Excerpt: National Center for Advancing Translational Sciences [NCATS]
NIH Chemical Genomics Center [NCGC]
U.S. Environmental Protection Agency [EPA]
National Institutes of Environmental Health Sciences [NIEHS]
National Toxicology Program [NTP]
U.S. Food and Drug Administration [FDA]
Androgen receptor (AR), a nuclear hormone receptor, plays a critical role in AR-dependent prostate cancer and other androgen related diseases. Endocrine disrupting chemicals (EDCs) and their interactions with steroid hormone receptors like AR may cause disruption of normal endocrine function as well as interfere with metabolic homeostasis, reproduction, developmental and behavioral functions. To identify the compounds that inhibit AR signaling, GeneBLAzer AR-UAS-bla-GripTite cell line (Invitrogen, Carlsbad, CA, USA) containing a beta-lactamase reporter gene under control of an Upstream Activator Sequence (UAS) stably integrated into HEK293 cells was used to screen the Tox21 10K compound library. The cytotoxicity of the Tox21 compound library against the AR-bla cell line was tested in parallel by measuring the cell viability using CellTiter-Glo assay in the same wells.
Tox21 Assay Protocol Summary:
AR-bla cells were dispensed at 2,000 cells/5 uL of assay medium per well into black wall/clear-bottom 1536-well plates using a Multidrop Combi (ThermoFisher Scientific, Waltham, MA) dispenser. After the assay plates were incubated at a 37C and 5% CO2 for 4 hr, 23 nL of compounds dissolved in DMSO, positive controls or DMSO only was transferred to the assay plate by a Pintool station (Kalypsys, San Diego, CA), followed by addition of 1 uL of agonist (R1881) in culture medium using a Bioraptr Flying Reagent Dispenser (FRD) workstation (Beckman Coulter, Indianapolis, IN, USA). The plates were incubated at a 37C and 5% CO2 for 16 h. After 1 uL of LiveBLAzerTM B/G FRET substrate was added using a Bioraptr FRD, the plates were incubated at room temperature for 2 h and fluorescence intensity was measured by an Envision plate reader (PerkinElmer, Shelton, CT). For cell viability readout that measures cytotoxicity, 4 ul/well of CellTiter-Glo reagent was added into the assay plates using a Bioraptr FRD. After 30 min incubation at room temperature, the luminescence intensity in the plates was measured using a ViewLux (PerkinElmer) plate reader.
Potency is the fitted concentration of half-maximal effect.

| Structure (SMILES) | Potency | activity change, negative = cytotoxicity |
| --- | --- | --- |
| CCCCCc1ccc(Cl)cc1 | inactive | – |
| C=CC(=O)OCCOC(=O)C=C | inactive | – |
| ClCCl | inactive | – |
| CC/C=C\CCCCCO | inactive | – |
| CCn1c2ccccc2c2cc([N+](=O)[O-])ccc21 | inactive | – |
| C#C[C@]1(OC(C)=O)CC[C@H]2[C@@H]3CCC4=C/C(=N/O)CC[C@@H]4[C@H]3CC[C@@]21CC | inactive | – |
| c1ccc(SSc2ccccc2)cc1 | inactive | – |
| O=C1c2ccccc2C(=O)N1SC1CCCCC1 | 38.9 µM (active) and 49 µM (active) | – |
| Nc1cc(Cl)c(O)c(Cl)c1 | inactive | – |
| Nc1ccc(NCCO)c([N+](=O)[O-])c1 | inactive | – |
| CCCCCCCCCCCCCCCC[N+](C)(C)CC | 9.52 µM (active) and 21.9 µM (active) | – |
| CC(N=C(NC#N)Nc1ccncc1)C(C)(C)C (stereo not given) | inactive | – |
| CCCCCCC1CCCC(=O)O1 (stereo not given) | inactive | – |
| COC(=O)c1ccccc1C | inactive | – |
| CCCCCCCCCCC[C@@H](C[C@@H]1OC(=O)[C@H]1CCCCCC)OC(=O)[C@H](CC(C)C)NC=O | inactive | – |
| O=C(/C=C/c1ccccc1)OC/C=C/c1ccccc1 | inactive | – |
| CN1CCCCC1CCN1c2ccccc2Sc2ccc(S(C)=O)cc21 (stereo not given) | inactive | – |
| O=C(O)c1cc(O)c2ccccc2c1O | inactive | – |
| O[C@@H]([C@H](O)[C@H](O)CBr)[C@H](O)CBr | inactive | – |
| CC[N+](CC)(CC)CCOC(=O)C(C1CCCC1)C1CCCC1 | inactive | – |

| Structure (SMILES) | Potency | activity change, negative = cytotoxicity |
| --- | --- | --- |
| FC(F)(F)c1cccc(Cl)c1 | inactive | – |
| CCC(COC(=O)CCS)(COC(=O)CCS)COC(=O)CCS | inactive | – |
| O=C(O)Cc1ccccc1Nc1c(Cl)cccc1Cl | inactive | – |
| O=S(=O)(O)c1ccc(Nc2nc(Nc3ccc(/C=C/c4ccc(Nc5nc(Nc6ccc(S(=O)(=O)O)cc6)nc(N(CCO)CCO)n5)cc4S(=O)(=O)O)c(S(=O)(=O)O)c3)nc(N(CCO)CCO)n2)cc1 | inactive | – |
| CCCC1CCC(=O)CC1 | inactive | – |
| CCCCN(CCCC)CC(O)c1cc(Cl)cc2c1-c1ccc(Cl)cc1/C2=C/c1ccc(Cl)cc1 (stereo not given) | inactive | – |
| OC1CCCc2ccccc21 (stereo not given) | inactive | – |
| C#C[C@]1(OC(C)=O)CC[C@H]2[C@@H]3CCC4=C[C@@H](OC(C)=O)CC[C@@H]4[C@H]3CC[C@@]21C | inactive | – |
| O=[N+]([O-])c1ccc(O)cc1C(F)(F)F | 27.5 µM (active) | – |
| O=C(O)O | – | -8.19% [at 7.04 µM] (inactive) |
| O=C(O)c1ccc2cc(C(=O)O)ccc2c1 | inactive | – |
| C=Cc1ccccc1C=C | inactive | – |
| Cc1cc(C(C)(C)C)c(O)c(C)c1Cn1c(=O)n(Cc2c(C)cc(C(C)(C)C)c(O)c2C)c(=O)n(Cc2c(C)cc(C(C)(C)C)c(O)c2C)c1=O | inactive | – |
| CCC(CC)(CC(=O)Nc1cccc(/C=C/c2nc(C3CCC3)cs2)c1)C(=O)O | inactive | – |
| CC(C)(C)CC(C)(C)c1ccc(Nc2ccc(C(C)(C)CC(C)(C)C)cc2)cc1 | – | 1.05% [at 7.04 µM] (inactive) |
| CCN(CC)C(=O)c1cc(S(=O)(=O)Cc2ccccc2)c(N2CCC(c3ccccc3)CC2)cc1N(CC)CCN(C)C | 15.3 µM (active) | – |
| CC(C)(C)c1ccc(C(O)CCCN2CCC(C(O)(c3ccccc3)c3ccccc3)CC2)cc1 (stereo not given) | inactive | – |
| CC(C)CCCCCOC(=O)CCS | inactive | – |
| CCC(CC)C(C)CCOC(C)=O (stereo not given) | inactive | – |
| CCCCNS(=O)(=O)c1ccc(C)cc1 | inactive | – |
